The sample as a whole holds a higher share of hits than the screen did.
MARV entry inh: qHTS for inhibitors of binding or entry into cells for Marburg Virus. Marburg virus pseudotyped entry inhibition, cell reporter. Potency, µM (highest dose often 37.8 µM), most hits filed as inhibitors. 300,000 tested, 1.8% active; calls by dose curve; tested in HEK293 cells
Lassa entry inh: qHTS for Inhibitors of binding or entry into cells for Lassa Virus; Lassa virus pseudotype entry inhibition, cell reporter; Potency, µM (series often up to 37.9 µM), most hits filed as inhibitors; 300,000 tested, 1.2% active; AID 540256, 2011; calls by dose curve; tested in HEK293 cells; further: nearly all actives have a fitted effect of over 50% in size
AMA1-RON2 inh: qHTS for Inhibitors of AMA1-RON; Towards Development of Antimalarial Drug Lead: Primary Screen; AlphaScreen AMA1-biotinylated RON2 peptide binding; Potency, µM (series often up to 58.2 µM), hits mostly inhibitors; 360,000 tested, 0.2% active; active means well fitted inhibition curve with a large enough effect; inconclusive means small, poorly fitted or top-dose-only effect; inactive means no such curve, though single readings can be large or run the other way; further: nearly all actives have a fitted effect of over 45% in size
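AMA1 (3D7) with his tag at 25 nM final met compounds first, then biotinylated RON2 peptide at 25 nM; detection used donor plus acceptor beads, 10 µg/mL apiece, read by AlphaScreen after 30 min at room temperature.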
Cycloheximide cs: Cycloheximide Counterscreen for Small Molecule Inhibitors of Shiga Toxin; max response, %; 300,000 tested, 12% active; cell reporter, cycloheximide protein synthesis inhibition counterscreen; in the data active means max response mostly above about 13%, no sharp cut-off; inactive means mostly below about 14%; further: read at 38.3 µM for the half of the compounds with a filed dose
Shiga inhibitor: A qHTS for Small Molecule Inhibitors of Shiga Toxin; Vero cells, Shiga toxin protein synthesis inhibition reporter; inhibition, % at 38.7 µM; 290,000 tested, 9.2% active; AID 2315, 2010; in the data active means inhibition mostly above about 28%, no sharp cut-off; inactive means mostly below about 43%
Of the large screens only hits and unclear results are named; the others gave an inactive call.

O=S(=O)(O)c1ccc2c(c1)C(C(Cl)(Cl)Cl)OC(C(Cl)(Cl)Cl)O2 (stereo not given)	Lassa entry inh inconclusive (no result: Cycloheximide cs, Shiga inhibitor)
Cc1ccc(-c2csc(NC(=O)N3CCOCC3)n2)cc1	MARV entry inh inconclusive, Cycloheximide cs 38, Shiga inhibitor 111
O=C(N/N=C\c1cccnc1)c1ccc(Cl)s1	none (no result: MARV entry inh, Lassa entry inh)
COc1ccc2[nH]c3c(N4CCc5ccccc5C4)ncnc3c2c1	MARV entry inh 0.71µM, Lassa entry inh inconclusive, Cycloheximide cs 28
CN(C)C/C=C(/c1ccc(Br)cc1)c1cccnc1	MARV entry inh 7.1µM (no result: Cycloheximide cs, Shiga inhibitor)
Cc1ccccc1-c1nc(CN2CCC(C(=O)NCCCN3CC(C)CC(C)C3)CC2)c(C)o1 (stereo not given)	MARV entry inh inconclusive, Lassa entry inh inconclusive
O=C(Nc1ccc2oc(-c3ccccc3F)nc2c1)c1ccccc1F	MARV entry inh inconclusive, Cycloheximide cs 30, Shiga inhibitor 48
CC[C@H](C)[C@H](NC(=O)[C@H](C)NC(=O)CNC(=O)[C@H](CCCN=C(N)N)NC(=O)[C@H](C)NC(=O)[C@H](CC(C)C)NC(=O)[C@H](CCC(=O)O)NC(=O)[C@H](CC(C)C)NC(=O)[C@H](C)NC(=O)[C@@H](N)CCC(=O)O)C(=O)N[C@@H](Cc1ccccc1)C(=O)N[C@@H](CCC(N)=O)C(=O)N[C@@H](C)C(=O)O	none (no result: MARV entry inh, Lassa entry inh, AMA1-RON2 inh)
COc1cc(OC)c(C(=O)Nc2cc(S(=O)(=O)N3CCOCC3)ccc2N2CCOCC2)cc1OC	none (no result: MARV entry inh, Lassa entry inh, Cycloheximide cs, Shiga inhibitor)
COC(=O)Nc1ccc(S(=O)(=O)N2CCCc3ccccc32)cc1	MARV entry inh inconclusive, Cycloheximide cs 18, Shiga inhibitor 41
CC(=O)N1CCN(c2ccc(NC(=O)c3cccc(Cl)c3)cc2)CC1	MARV entry inh inconclusive, Cycloheximide cs 31, Shiga inhibitor 73
COc1cccc([C@H]2Oc3ccc(OC)cc3/C(=N\OC[C@@H](O)COCc3ccco3)[C@@H]2O)c1	none (no result: Lassa entry inh, AMA1-RON2 inh, Cycloheximide cs, Shiga inhibitor)
CNc1ccc2oc(C[C@H]3O[C@]4(CC[C@H]3C)O[C@H]([C@H](C)C(=O)c3ccc[nH]3)[C@H](C)C[C@H]4C)nc2c1C(=O)O	MARV entry inh 0.71µM (no result: Lassa entry inh, AMA1-RON2 inh, Cycloheximide cs, Shiga inhibitor)
Cc1cccc(C(=O)NNC(=O)c2ccc(NC(=O)C(C)(C)C)cc2)c1	Cycloheximide cs 30, Shiga inhibitor 39 (no result: MARV entry inh, Lassa entry inh)
COCCOC(=O)c1[nH]c2c(c1C)C(=O)C(C(=O)OC)C(C)C2 (stereo not given)	Cycloheximide cs 34, Shiga inhibitor 74 (no result: MARV entry inh, Lassa entry inh)
CCc1ccc(Cn2c(CNS(=O)(=O)c3ccc(Cl)s3)nc3cccnc32)cc1	none (no result: MARV entry inh, AMA1-RON2 inh, Cycloheximide cs, Shiga inhibitor)
O=C(Nc1cccc2ccccc12)/C(Cl)=C/c1ccccc1	Cycloheximide cs 42, Shiga inhibitor 82
O=C(COc1ccccc1Cl)Nc1ccc(C(=O)O)cc1NC(=O)COc1ccccc1Cl	none
Cc1nn(-c2ccc(N3CCCCC3)nn2)c(C)c1CCC(=O)Nc1ccccc1F	Cycloheximide cs 22, Shiga inhibitor 63 (no result: MARV entry inh, Lassa entry inh)
CCN(CC)S(=O)(=O)c1cccc(NC(=O)COC(=O)CCC(=O)c2ccc(F)cc2)c1	none
O=C(COC(=O)c1cccc(OC(F)F)c1)Nc1cc(S(=O)(=O)N2CCCC2)ccc1Cl	none (no result: MARV entry inh, Lassa entry inh, Cycloheximide cs, Shiga inhibitor)
O=C(C1CCC(Cn2c(=O)c3sccc3n(Cc3ccc(F)cc3)c2=O)CC1)N1CCOCC1 (stereo not given)	none (no result: MARV entry inh, AMA1-RON2 inh, Cycloheximide cs, Shiga inhibitor)
COc1ccc(C2SCC(=O)N2c2nc3ccccc3s2)cc1 (stereo not given)	Cycloheximide cs 42, Shiga inhibitor 111 (no result: MARV entry inh, Lassa entry inh)
Cc1ccsc1CN(C)CC(=O)Nc1ccc([N+](=O)[O-])cc1Cl	MARV entry inh 10µM, Lassa entry inh inconclusive
CC(=O)Nc1ccc(C(=O)Cn2nnc3ccccc3c2=O)cc1	MARV entry inh inconclusive, Cycloheximide cs 13, Shiga inhibitor 50
CC(=O)Nc1ccc(C(=O)N/N=C/c2cc(Br)cc(Br)c2O)cc1	MARV entry inh 10µM, Lassa entry inh inconclusive
CC(=O)N1CCN(C(=O)CSc2cc(C)c(Br)cc2C)CC1	Cycloheximide cs 34.1, Shiga inhibitor 48.2
Cc1ccnc(NC(=O)c2ccccc2NC(=O)c2ccccc2)c1	none
C=CCC[C@H](Cc1ccc(F)cc1)C(=O)OC[C@@H](NC(=O)[C@H](CC=C)CC(=O)NCCO)c1ccccc1	none (no result: MARV entry inh, Lassa entry inh, Cycloheximide cs, Shiga inhibitor)
O=C(Nc1ccc(Cl)c(S(=O)(=O)N2CCOCC2)c1)c1ccc2c(c1)OCO2	MARV entry inh 10µM, Lassa entry inh inconclusive (no result: Cycloheximide cs, Shiga inhibitor)
Cc1cc(CNC(=O)c2cccc(OC3CCN(S(=O)(=O)N(C)C)CC3)c2)on1	Cycloheximide cs 64, Shiga inhibitor 128
OCCCNc1nc(-c2ccc(Cl)cc2)nnc1-c1ccccc1	MARV entry inh inconclusive, Cycloheximide cs 20
O=C(NCC1CCCO1)Nc1cc(Cl)cc(Cl)c1 (stereo not given)	none (no result: MARV entry inh, Lassa entry inh)
CCOc1cc(/C=N/NC(=O)c2nn(C)cc2Br)ccc1OCc1ccccc1	none
COc1ccc(-c2nc3sc(CCNC(=O)c4cccc(C(F)(F)F)c4)c(C)n3n2)cc1	none (no result: MARV entry inh, AMA1-RON2 inh, Cycloheximide cs, Shiga inhibitor)
Cc1cc(Nc2cccc(C(F)(F)F)c2)nc2ccc(NC(=O)c3cncc(Br)c3)cc12	none (no result: MARV entry inh, AMA1-RON2 inh, Cycloheximide cs, Shiga inhibitor)
COc1cc(C(=O)Nc2cccc(-c3nc4cc(C)ccc4o3)c2)cc(OC)c1OC	Cycloheximide cs 17, Shiga inhibitor 81
